Measured values reported in PubChem BioAssay (NCI).
Compounds without any hit were thinned out: in the full panel of roughly 79,000, 15% have a hit. Calls of active or inactive are those of the source. Cut-off read from the data, not from the text of the source: active = growth inhibition above about 70%; inactive = the rest.

Assays:
[1] = NCI Yeast Anticancer Drug Screen. Data for the rad52 strain (AID 147);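 note: 0% = growth of vehicle-treated control cultures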; settings: S. cerevisiae rad52 mutant growth inhibition, stronger effect = higher value
In short: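 Genetically altered yeast (DNA damage repair defect) treated with compound; inhibition calculated relative to vehicle.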

[2] = NCI Yeast Anticancer Drug Screen. Data for the wt1 strain (AID 149);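 note: 0% = growth of vehicle-treated wt1 cultures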; settings: S. cerevisiae wt1 strain (SPY 50644) growth inhibition, stronger effect = higher value
In short: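 Measured: growth of wt1 yeast under compound versus vehicle treatment, reported as inhibition.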

[3] = NCI Yeast Anticancer Drug Screen. Data for the rad50EPP+ strain (AID 151);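 note: 0% = growth of vehicle-treated control cultures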; settings: S. cerevisiae rad50 mutant strain, stronger effect = higher value
In short: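 Strain rad50EPP+; compound exposure; % growth inhibition vs vehicle.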

[4] = NCI Yeast Anticancer Drug Screen. Data for the mgt1 strain (AID 153); settings: S. cerevisiae mgt1 mutant growth inhibition, stronger effect = higher value
In short: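 Read-out: yeast growth inhibition vs vehicle control. Strain mgt1, drawn from a panel altered in DNA damage repair or cell cycle control.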

[5] = NCI Yeast Anticancer Drug Screen. Data for the rad50 strain (AID 155);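 note: 0% = growth of vehicle-only cultures of the same strain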; settings: S. cerevisiae rad50 strain growth inhibition, stronger effect = higher value
In short: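 Growth of the mutant yeast was measured after compound exposure and referenced to vehicle-treated cultures.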

[6] = NCI Yeast Anticancer Drug Screen. Data for the mec2-1 strain (AID 157); settings: S. cerevisiae mec2-1 strain, stronger effect = higher value
In short: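 Cells of the genetically defined mec2-1 yeast strain are incubated with test compound. Inhibition of growth is calculated against vehicle-treated controls.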

[7] = NCI Yeast Anticancer Drug Screen. Data for the rad14 strain (AID 159);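 note: 0% = growth of vehicle-treated control cultures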; settings: S. cerevisiae rad14 strain growth inhibition, stronger effect = higher value
In short: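 Here, inhibition of yeast growth was measured after compound exposure, using a strain with a genetic defect in DNA damage repair and vehicle-treated cultures as the reference.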

[8] = NCI Yeast Anticancer Drug Screen. Data for the sgs1 mgt1 strain (AID 161);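 note: 0% = growth of cultures given vehicle only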; settings: S. cerevisiae sgs1 mgt1 strain, stronger effect = higher value
In short: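 Genetically altered yeast, compound exposure, growth inhibition relative to vehicle.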

[9] = NCI Yeast Anticancer Drug Screen. Data for the CLN2oe strain (AID 163);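 note: 0% = growth of vehicle-only control cultures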; settings: S. cerevisiae CLN2oe strain, stronger effect = higher value
In short: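 Strain altered in cell-cycle control, incubated with compound; growth compared to solvent-treated controls.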

[10] = NCI Yeast Anticancer Drug Screen. Data for the cln2 rad14 strain (AID 165);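 note: 0% = growth equal to vehicle treated cultures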; settings: S. cerevisiae cln2 rad14 strain, stronger effect = higher value
In short: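 The screen exposed genetically defined yeast (cln2 rad14) to test compounds and scored growth inhibition relative to vehicle-treated controls.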

[11] = NCI Yeast Anticancer Drug Screen. Data for the bub3 strain (AID 167); settings: S. cerevisiae bub3 mutant strain, stronger effect = higher value
In short: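 Whole-cell yeast assay. The mutant strain was incubated with compounds, and growth inhibition was determined by comparison with vehicle-treated cells.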

[12] = NCI Yeast Anticancer Drug Screen. Data for the wt2 strain (AID 169);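 note: 0% = growth of vehicle-treated yeast cultures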; settings: S. cerevisiae wt2 strain growth inhibition, stronger effect = higher value
In short: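 Steps: yeast strain treated with compound; growth recorded; inhibition calculated relative to cultures given vehicle alone.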

[13] = NCI Yeast Anticancer Drug Screen. Data for the mlh1 strain (AID 171);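 note: 0% = growth of vehicle-treated control cultures of the same strain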; settings: S. cerevisiae mlh1 strain growth inhibition, stronger effect = higher value
In short: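 Yeast screen: mutant strain plus compound, growth scored against vehicle control wells.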

[14] = NCI Yeast Anticancer Drug Screen. Data for the sgs1 strain (AID 173);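 note: 0% = growth of vehicle-only control cultures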; settings: S. cerevisiae sgs1 mutant, stronger effect = higher value
In short: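 Inhibition of yeast growth served as the measure. The mutant strain was treated with each compound, and growth was normalised to cultures receiving vehicle alone.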

[15] = at 5.0 µM (retest, dose inferred, filed as 0.5)
[16] = at 50.0 µM (retest, dose inferred, filed as 5.0)

Measured: growth inhibition

CNc1ccc(Cc2c[nH]c3ccccc23)cc1
active: [5]; [16] 76% | [5]; at 50.0 µM 89% | [6]; [16] 86% | [10]; [16] 70% | [11]; [16] 89%
inactive: [1]; at 1.2 µM -20% | [1]; at 3.7 µM -35% | [1]; at 11.0 µM -27% | [1]; at 33.0 µM 4% | [1]; at 100.0 µM 22% | [2]; at 1.2 µM -11% | [2]; at 3.7 µM -11% | [2]; at 11.0 µM -17% | [2]; at 33.0 µM -17% | [2]; at 100.0 µM -1% | [3]; at 1.2 µM -36% | [3]; at 3.7 µM -48% | [3]; at 11.0 µM -23% | [3]; at 33.0 µM 26% | [3]; at 100.0 µM 39% | [4]; at 1.2 µM -32% | [4]; at 3.7 µM -28% | [4]; at 11.0 µM -32% | [4]; at 33.0 µM 1% | [4]; at 100.0 µM 25% | [5]; at 1.2 µM -40% | [5]; at 3.7 µM -48% | [5]; [15] 42% | [5]; at 11.0 µM -41% | [5]; at 33.0 µM 14% | [5]; at 100.0 µM 26% | [6]; at 1.2 µM -28% | [6]; at 3.7 µM -15% | [6]; [15] 56% | [6]; at 11.0 µM -23% | [6]; at 33.0 µM -5% | [6]; at 50.0 µM 67.9% | [6]; at 100.0 µM 8% | [7]; at 1.2 µM -21% | [7]; at 3.7 µM -19% | [7]; at 11.0 µM -18% | [7]; at 33.0 µM -5% | [7]; at 100.0 µM -3% | [8]; [15] -13% | [8]; [16] 64% | [9]; at 1.2 µM -8% | [9]; at 3.7 µM -30% | [9]; at 11.0 µM -35% | [9]; at 33.0 µM -19% | [9]; at 100.0 µM -5% | [10]; [15] 27% | [11]; at 1.2 µM -8% | [11]; at 3.7 µM -1% | [11]; [15] 15% | [11]; at 11.0 µM 10% | [11]; at 33.0 µM 7% | [11]; at 100.0 µM 30% | [12]; at 1.2 µM -17% | [12]; at 3.7 µM -24% | [12]; at 11.0 µM -29% | [12]; at 33.0 µM -5% | [12]; at 100.0 µM 13% | [13]; at 1.2 µM -35% | [13]; at 3.7 µM -41% | [13]; at 11.0 µM -25% | [13]; at 33.0 µM 15% | [13]; at 100.0 µM 27% | [14]; at 1.2 µM -30% | [14]; at 3.7 µM -30% | [14]; at 11.0 µM -31% | [14]; at 33.0 µM 11% | [14]; at 100.0 µM 28%
